Records with an inconclusive call do not appear. Values without a mark were called inactive. Active and inactive are the calls of the source. Calls come from the whole dose curve; as a rule, active = well fitted curve in the direction sought with a large enough effect; inconclusive = small, poorly fitted or top-dose-only effect, or another doubt; inactive = no such curve, though single readings can be large; an effect the other way counts as inactive or inconclusive.

Assay [1] deals with MCC-13. The experiment in a line: qHTS assay to identify novel small-molecules to repurpose for Merkel cell carcinoma treatment (AID 1296009). Note: nearly all actives have a fitted effect of over 60% in size. As to conditions: MCC and control cell lines, CellTiter-Glo viability, 72 h; series mostly up to 46 µM. An outline of the steps: (§1)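 Cells were treated for 72 hr at 37 degree celsius with compounds in 8- or 11-point dose response. Viability was read by CellTiter-Glo luminescence, normalized to no-cell (cytotoxicity) and DMSO controls.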

Assay [2] has as its system MCC-26. The assay is described as above. As to conditions: MCC and control cell lines, CellTiter-Glo viability, 72 h; series mostly up to 46 µM. An outline of the steps:
as §1
On the technique in general: ATP-based viability assays read luminescence as a measure of living cells.

The test system of assay [3] is MKL-1. The description is as above. Conditions: MCC and control cell lines, CellTiter-Glo viability, 72 h; series mostly up to 46 µM. An outline of the steps: as §1
In assay [4] the test system is MKL-2. The description is as above. Conditions: MCC and control cell lines, CellTiter-Glo viability, 72 h; series mostly up to 46 µM. An outline of the steps:
as §1

Assay [5] concerns UISO. The assay is described as above. As to conditions: MCC and control cell lines, CellTiter-Glo viability, 72 h; series mostly up to 46 µM. An outline of the steps: as §1
Assay [6] concerns C33A. In words: Primary qHTS to identify gynecologic anti-cancer compounds using libraries of approved drugs and bioactive compounds (AID 1345084). Note: nearly all actives have a fitted effect of over 55% in size. As to conditions: Gynecologic cancer cell panel viability, ATPlite luminescence, 48 h; series mostly up to 57.5 µM. An outline of the steps:
(§2)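 48 h compound exposure at 37 C, 5% CO2; five-point qHTS. ATPlite luminescence readout of cell ATP.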
For orientation: Quantitative high-throughput screening tests each substance at several concentrations.

Assay [7] deals with CAOV3. The description is as above. Conditions: Gynecologic cancer cell panel viability, ATPlite luminescence, 48 h; series mostly up to 57.5 µM. An outline of the steps:
as §2

The subject of assay [8] is CASKI. The assay is described as above. As to conditions: Gynecologic cancer cell panel viability, ATPlite luminescence, 48 h; series mostly up to 57.5 µM. An outline of the steps: as §2
In assay [9] the test system is Es-2. Described as above. Conditions: Gynecologic cancer cell panel viability, ATPlite luminescence, 48 h; series mostly up to 57.5 µM. An outline of the steps:
as §2

The subject of assay [10] is HeLa. Described as above. As to conditions: Gynecologic cancer cell panel viability, ATPlite luminescence, 48 h; series mostly up to 57.5 µM. An outline of the steps: as §2
Assay [11] deals with Hek293T. Described as above. As to conditions: Gynecologic cancer cell panel viability, ATPlite luminescence, 48 h, control line for the selectivity index; series mostly up to 57.5 µM. An outline of the steps:
as §2

In assay [12] the test system is JEG-3. The description is as above. Conditions: Gynecologic cancer cell panel viability, ATPlite luminescence, 48 h; series mostly up to 57.5 µM. An outline of the steps: as §2
In assay [13] the test system is OV90. Described as above. Conditions: Gynecologic cancer cell panel viability, ATPlite luminescence, 48 h; series mostly up to 57.5 µM. An outline of the steps:
as §2

In assay [14] the test system is PA-1. The description is as above. Conditions: Gynecologic cancer cell panel viability, ATPlite luminescence, 48 h; series mostly up to 57.5 µM. An outline of the steps: as §2
Assay [15] deals with Tov-21-G. The description is as above. As to conditions: Gynecologic cancer cell panel viability, ATPlite luminescence, 48 h; series mostly up to 57.5 µM. An outline of the steps: as §2
For assay [16], the system named is Tov112D. The assay is described as above. As to conditions: Gynecologic cancer cell panel viability, ATPlite luminescence, 48 h; series mostly up to 57.5 µM. An outline of the steps:
as §2

The nature of assay [17]: Drug repurposing screens with cells derived from glioblastoma tumor samples (AID 1345199). For all read-outs here: nearly all actives have a fitted effect of over 40% in size. As to conditions: GBM patient neurospheres viability, ATP luminescence, 48 h; for Potency: tumour line A. An outline of the steps:
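Four patient lines of CD133+ GBM neurospheres were screened at several concentrations; hits were retested in those lines plus three slower-growing GBM lines, using 48-hour treatment and ATP-based viability.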

In assay [18] the test system is WaGa. In words: qHTS assay to identify novel small-molecules to repurpose for Merkel cell carcinoma treatment (AID 1296009). Note: nearly all actives have a fitted effect of over 60% in size. As to conditions: MCC and control cell lines, CellTiter-Glo viability, 72 h; series mostly up to 46 µM. An outline of the steps: as §1
Assay [19] deals with SKOV3. In words: Primary qHTS to identify gynecologic anti-cancer compounds using libraries of approved drugs and bioactive compounds (AID 1345084). Note: nearly all actives have a fitted effect of over 55% in size. As to conditions: Gynecologic cancer cell panel viability, ATPlite luminescence, 48 h; series mostly up to 57.5 µM. An outline of the steps: as §2
The mark [20] stands for this setting: at 45.9 µM (top of the series), tumour line B.
[21] abbreviates: at 46.1 µM (top of the series), tumour line C.
[22] abbreviates: at 45.9 µM (top of the series), tumour line D.
% is set by controls: 0 for no effect and ±100 for the full control effect; potency is the fitted concentration of half-maximal effect.

In the case of `Cc1nc2ccccn2c(=O)c1CCN1CCC(C(=O)c2ccc(F)cc2)CC1`, the Potency result in assay [1], in [2], in assay [3], in [4], in assay [5] and in [6] was “inactive” in each case. Also, the Potency result in [7], in assay [8], in assay [9], in assay [10], in assay [11] and in [12] was “inactive” in each case. The Potency result in assay [13], in [14], in [15] and in assay [16] was “inactive” throughout. The activity, negative = cell killing in assay [17] (setting [20]) is -22.2%. The Potency in assay [17] is 6.31 µM (active).
Take `CN(C)CCN(Cc1cccs1)c1ccccn1`: the Potency entry in [1], in assay [2], in assay [3], in assay [4], in assay [5] and in [18] was “inactive” throughout. Moreover, the Potency result in assay [6], in assay [7], in [8], in assay [9], in [11] and in [12] was “inactive” throughout. For the same molecule, the Potency entry in assay [13], in assay [14], in assay [19], in assay [15] and in assay [16] was “inactive” in each case. Besides, the activity, negative = cell killing in assay [17] (setting [20]) is -18%. Moreover, in assay [17], the Potency is 8.91 µM (active).
For `NC(N)=NC(=O)Cc1c(Cl)cccc1Cl`, the Potency entry in [1], in assay [2], in assay [3], in [4], in [5] and in assay [18] was “inactive” each time. Further, the Potency entry in [6], in assay [7], in assay [8], in assay [9], in assay [10] and in assay [11] was “inactive” in each case. The Potency entry in [12], in [14], in [19], in assay [15] and in assay [16] was “inactive” in each case. For the same molecule, the activity, negative = cell killing in [17] (setting [21]) was -19.8%. Also, in [17], the Potency was 5.62 µM (active).
As to `Cc1ccc(/C(=C\CN2CCCC2)c2ccccn2)cc1`, the Potency entry in assay [1], in assay [2], in assay [3], in [4], in assay [5] and in [18] was “inactive” in each case. The Potency entry in [6], in [7], in assay [8], in assay [9], in assay [11] and in assay [12] was “inactive” each time. In addition, the Potency result in [13], in [14], in [19], in [15] and in assay [16] was “inactive” in each case. Moreover, the activity, negative = cell killing was -22.4% in assay [17] (setting [20]), -28.9% in assay [17] (setting [22]) and 0.541% in assay [17] (setting [21]). Also, the Potency in [17] is 17.8 µM (active).
For the molecule `CC(=O)[C@]1(O)Cc2c(O)c3c(c(O)c2[C@@H](O[C@H]2C[C@H](N)[C@H](O)[C@H](C)O2)C1)C(=O)c1ccccc1C3=O`, the Potency in assay [1] is 3.76 µM (active); in assay [2], 1.33 µM (active); in [3], 119 nM (active); in [4] it was 94.4 nM (active); in [5] it was 422 nM (active); in assay [18], 106 nM (active). Further, the Potency was 501 nM (active) in assay [6]; 1 µM (active) in assay [8]; 1 µM (active) in assay [9]; 7.08 µM (active) in assay [10]; 708 nM (active) in [11]; 3.16 µM (active) in [13]. The Potency is 282 nM (active) in [14], 1.78 µM (active) in assay [19], 794 nM (active) in assay [15] and 562 nM (active) in assay [16].
`CN(C)CC/C=C1\c2ccccc2COc2ccccc21`: the Potency result in assay [1], in assay [2], in assay [3], in assay [5], in assay [18] and in assay [6] was “inactive” in each case. The Potency result in assay [7], in [9], in [11], in assay [12], in [14] and in assay [19] was “inactive” each time. Besides, the Potency entry in [15] and in assay [16] was “inactive” throughout. For the same molecule, the activity, negative = cell killing is -27.9% in assay [17] (setting [20]) and -1.82% in [17] (setting [21]). Besides, the Potency in assay [17] was 14.1 µM (active).
As to `CCOC(=O)c1cnc2c(cnn2CC)c1NN=C(C)C`, the Potency result in assay [1], in assay [2], in [3], in assay [5], in [18] and in [6] was “inactive” in each case. Further, the Potency result in assay [7], in assay [8], in [9], in [10], in assay [11] and in [12] was “inactive” each time. Besides, the Potency entry in assay [13], in assay [14], in assay [19], in assay [15] and in [16] was “inactive” throughout. In addition, the activity, negative = cell killing was -11.6% in [17] (setting [20]), -28.3% in assay [17] (setting [22]) and -18.1% in assay [17] (setting [21]). Besides, the Potency in assay [17] is 11.2 µM (active).

For the origin of these results see PubChem BioAssay (NCATS).
